# Reference: the OligoGym collection
# Target: RIN3
# Assay: pooled miR-30 sensor sort-seq; sequence = guide strand
# Conditions: shRNA
row,Sequence,sensor-assay potency score (higher = more potent)
1,TTGAGCTGGGTCATCATGGTGC,0.23
2,TATTCGAGCACCTCGGCCGAGC,-1.09
3,TTTGATGAGCTTCTCCAGGATG,-0.966
4,TAACTGGTTCTCCTTGAGCTGC,-1.24
5,TAGATGAGTTTGCAGGTCTTGA,-0.805
6,TGTTTTGATGAGCTTCTCCAGG,-1.05
7,TTTGCCAACAACTGGAACCGGA,-0.35
8,TGTCTAGCTGCTTCTTGCCGGG,-0.191
9,ATCTCCTGCAGCATCTCCGTGC,-0.98
10,TAAGTCTCTACTGACACAGTAG,-0.266
11,TTCCTTAATGGTGTATTCGAGC,-0.939
12,TTGCCAACAACTGGAACCGGAC,-1.3

# Target: RIT1
# Assay: as above
# Conditions: shRNA
row,Sequence,sensor-assay potency score (higher = more potent)
1,TAGCCTCTTCCATACACTGTTT,-0.898
2,TTATAAGCATCTTCAATGGTGG,-0.101
3,TCGGACTCGATAAATAAGCTGT,-0.314
4,TTAGCCTCTTCCATACACTGTT,-0.476
